Test results from article PMC7862700, “An all-to-all approach to the identification of sequence-specific readers for epigenetic DNA modifications on cytosine”.

Columns and labels:
Experiment in all cases: DAPPL (digital affinity profiling via proximity ligation, sequencing); 10 mM Tris-HCl pH 7.5, 50 mM NaCl, 1 mM DTT, 4% glycerol, room temperature, 30 min; GST-TFs on glutathione beads, 16-mer random dsDNA library, 0.1% formaldehyde crosslink after washing; high values mean tight binding
Conditions in all cases: protein: recombinant; tags: N-terminal GST; dsDNA, one strand shown
ELK4 = target: T1, ELK4 (Homo sapiens, UniProt P28324-2 1-405)
T1 sequence: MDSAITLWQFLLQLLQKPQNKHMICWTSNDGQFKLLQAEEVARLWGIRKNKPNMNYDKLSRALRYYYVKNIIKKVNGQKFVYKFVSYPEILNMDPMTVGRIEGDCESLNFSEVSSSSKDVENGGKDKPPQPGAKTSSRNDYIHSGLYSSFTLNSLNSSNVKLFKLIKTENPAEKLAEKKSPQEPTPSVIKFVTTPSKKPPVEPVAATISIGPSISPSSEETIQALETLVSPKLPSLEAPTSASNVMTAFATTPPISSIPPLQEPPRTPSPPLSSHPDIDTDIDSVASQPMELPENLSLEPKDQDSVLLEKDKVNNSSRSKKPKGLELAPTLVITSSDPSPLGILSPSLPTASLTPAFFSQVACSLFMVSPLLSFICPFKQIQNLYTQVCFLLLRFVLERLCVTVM
Outline: (§1)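 After expression in yeast as GST fusions, human transcription factors were bound to glutathione beads, DNA-barcoded and mixed with a tag-only sample. The pools were incubated with 200 nmole of a 16-mer random double-stranded DNA library in Tris/NaCl/DTT/glycerol buffer (30 min, room temperature), washed and crosslinked with 0.1% formaldehyde. Proximity ligation with BsaI/T4 ligase ran for 1 h at 37 °C, before PCR amplification and sequencing on an Illumina NextSeq500. Binding signal is a hexamer's read frequency for a factor divided by its frequency for the tag-only sample.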

ELF3 = target: T2, ELF3 (Homo sapiens, UniProt P78545 1-371)
T2 sequence: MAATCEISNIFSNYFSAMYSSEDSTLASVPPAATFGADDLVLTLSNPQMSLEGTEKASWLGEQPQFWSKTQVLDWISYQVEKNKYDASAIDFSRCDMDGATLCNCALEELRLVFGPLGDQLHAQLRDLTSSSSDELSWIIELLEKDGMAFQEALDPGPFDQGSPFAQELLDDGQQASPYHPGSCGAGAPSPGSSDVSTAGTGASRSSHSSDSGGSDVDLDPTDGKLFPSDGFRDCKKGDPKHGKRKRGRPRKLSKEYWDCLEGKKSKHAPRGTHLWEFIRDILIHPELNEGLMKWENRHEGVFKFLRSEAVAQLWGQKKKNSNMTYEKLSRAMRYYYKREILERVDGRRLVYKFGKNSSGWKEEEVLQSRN
Outline: as §1

ETV1 = ETV1 (Homo sapiens, UniProt P50549 1-477)
ETV1, sequence (P50549 whole entry): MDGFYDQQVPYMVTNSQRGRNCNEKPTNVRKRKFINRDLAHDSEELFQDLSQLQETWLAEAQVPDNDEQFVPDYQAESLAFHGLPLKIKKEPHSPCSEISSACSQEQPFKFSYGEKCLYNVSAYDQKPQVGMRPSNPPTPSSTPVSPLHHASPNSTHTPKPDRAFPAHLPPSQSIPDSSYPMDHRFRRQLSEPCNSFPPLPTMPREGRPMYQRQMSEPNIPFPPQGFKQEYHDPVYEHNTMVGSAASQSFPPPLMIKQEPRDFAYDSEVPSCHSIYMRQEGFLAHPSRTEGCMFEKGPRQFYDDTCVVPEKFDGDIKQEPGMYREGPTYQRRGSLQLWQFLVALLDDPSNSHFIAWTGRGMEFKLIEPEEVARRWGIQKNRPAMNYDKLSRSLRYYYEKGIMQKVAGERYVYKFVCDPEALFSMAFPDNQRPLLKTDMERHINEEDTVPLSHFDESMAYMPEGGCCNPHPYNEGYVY
Outline: as §1

ERF = target: T3, ERF (Homo sapiens, UniProt P50548 1-548)
T3 sequence: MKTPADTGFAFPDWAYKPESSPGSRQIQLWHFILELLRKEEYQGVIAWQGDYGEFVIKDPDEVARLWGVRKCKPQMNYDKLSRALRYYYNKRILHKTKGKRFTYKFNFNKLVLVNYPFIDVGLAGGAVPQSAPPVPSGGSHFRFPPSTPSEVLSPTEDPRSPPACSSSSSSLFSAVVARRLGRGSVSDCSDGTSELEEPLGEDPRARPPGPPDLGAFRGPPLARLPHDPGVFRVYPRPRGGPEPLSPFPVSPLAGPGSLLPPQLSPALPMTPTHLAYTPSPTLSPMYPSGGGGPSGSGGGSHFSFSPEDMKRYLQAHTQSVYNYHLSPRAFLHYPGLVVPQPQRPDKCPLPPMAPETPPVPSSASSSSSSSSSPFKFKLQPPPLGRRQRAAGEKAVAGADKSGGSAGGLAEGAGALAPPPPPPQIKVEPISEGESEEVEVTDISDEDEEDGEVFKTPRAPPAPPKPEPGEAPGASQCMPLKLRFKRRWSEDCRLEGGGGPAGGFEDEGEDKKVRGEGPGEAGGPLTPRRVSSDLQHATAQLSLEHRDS
Outline: as §1

ETV3L = target: T4, ETV3L (Homo sapiens, UniProt Q6ZN32 1-361)
T4 sequence: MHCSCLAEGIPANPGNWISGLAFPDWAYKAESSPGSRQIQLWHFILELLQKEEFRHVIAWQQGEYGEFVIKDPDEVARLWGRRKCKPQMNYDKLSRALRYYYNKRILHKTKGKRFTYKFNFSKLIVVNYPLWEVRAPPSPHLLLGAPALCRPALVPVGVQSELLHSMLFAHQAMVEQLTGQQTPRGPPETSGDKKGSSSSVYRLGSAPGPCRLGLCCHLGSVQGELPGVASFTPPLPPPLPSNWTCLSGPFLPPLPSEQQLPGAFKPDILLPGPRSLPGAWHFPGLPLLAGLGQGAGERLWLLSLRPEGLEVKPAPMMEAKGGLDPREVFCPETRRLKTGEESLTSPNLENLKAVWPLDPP
Outline: as §1

ETS2 = target: T5, ETS2 (Homo sapiens, UniProt P15036 1-469)
T5 sequence: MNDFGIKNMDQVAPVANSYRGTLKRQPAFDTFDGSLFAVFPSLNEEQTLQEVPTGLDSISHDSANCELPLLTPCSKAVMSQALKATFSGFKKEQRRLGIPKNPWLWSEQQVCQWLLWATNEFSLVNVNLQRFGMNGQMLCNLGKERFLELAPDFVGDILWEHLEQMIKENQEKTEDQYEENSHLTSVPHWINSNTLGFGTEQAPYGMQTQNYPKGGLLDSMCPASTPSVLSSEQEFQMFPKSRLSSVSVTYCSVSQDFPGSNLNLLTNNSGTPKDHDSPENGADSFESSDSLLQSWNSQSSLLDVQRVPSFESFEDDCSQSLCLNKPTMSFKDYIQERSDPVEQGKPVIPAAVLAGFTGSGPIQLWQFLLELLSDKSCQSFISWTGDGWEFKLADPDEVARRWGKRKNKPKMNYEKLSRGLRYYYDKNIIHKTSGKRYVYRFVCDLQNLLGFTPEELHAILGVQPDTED
Outline: as §1

SPDEF = target: T6, SPDEF (Homo sapiens, UniProt O95238 1-335)
T6 sequence: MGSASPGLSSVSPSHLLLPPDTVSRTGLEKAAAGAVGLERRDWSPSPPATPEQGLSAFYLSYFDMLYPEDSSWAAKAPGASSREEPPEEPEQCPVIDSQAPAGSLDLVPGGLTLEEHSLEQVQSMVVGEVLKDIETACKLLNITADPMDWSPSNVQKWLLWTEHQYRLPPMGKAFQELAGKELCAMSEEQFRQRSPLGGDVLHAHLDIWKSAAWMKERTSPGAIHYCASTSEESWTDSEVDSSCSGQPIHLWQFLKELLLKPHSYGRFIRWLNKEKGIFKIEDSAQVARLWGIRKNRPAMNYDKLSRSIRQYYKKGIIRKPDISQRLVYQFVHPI
Outline: as §1

ETV7 = target: T7, ETV7 (Homo sapiens, UniProt Q9Y603 1-341)
T7 sequence: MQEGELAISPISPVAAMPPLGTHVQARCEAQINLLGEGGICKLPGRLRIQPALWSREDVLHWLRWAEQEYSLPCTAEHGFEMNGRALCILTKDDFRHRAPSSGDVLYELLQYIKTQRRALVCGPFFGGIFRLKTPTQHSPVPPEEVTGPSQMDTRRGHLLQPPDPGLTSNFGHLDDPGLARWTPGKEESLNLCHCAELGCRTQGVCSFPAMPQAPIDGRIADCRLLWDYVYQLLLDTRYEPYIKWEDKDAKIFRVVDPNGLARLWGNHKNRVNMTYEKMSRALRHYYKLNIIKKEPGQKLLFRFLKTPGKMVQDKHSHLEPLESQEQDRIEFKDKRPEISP
Outline: as §1

ETV3 = target: T8, ETV3 (Homo sapiens, UniProt P41162-2 1-143)
T8 sequence: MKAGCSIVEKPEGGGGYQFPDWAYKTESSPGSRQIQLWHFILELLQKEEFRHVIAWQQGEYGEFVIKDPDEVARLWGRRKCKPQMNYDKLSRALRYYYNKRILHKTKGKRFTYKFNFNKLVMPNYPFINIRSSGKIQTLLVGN
Outline: as §1

ETV6 = ETV6 (Homo sapiens, UniProt P41212 1-452)
ETV6, sequence (P41212 whole entry): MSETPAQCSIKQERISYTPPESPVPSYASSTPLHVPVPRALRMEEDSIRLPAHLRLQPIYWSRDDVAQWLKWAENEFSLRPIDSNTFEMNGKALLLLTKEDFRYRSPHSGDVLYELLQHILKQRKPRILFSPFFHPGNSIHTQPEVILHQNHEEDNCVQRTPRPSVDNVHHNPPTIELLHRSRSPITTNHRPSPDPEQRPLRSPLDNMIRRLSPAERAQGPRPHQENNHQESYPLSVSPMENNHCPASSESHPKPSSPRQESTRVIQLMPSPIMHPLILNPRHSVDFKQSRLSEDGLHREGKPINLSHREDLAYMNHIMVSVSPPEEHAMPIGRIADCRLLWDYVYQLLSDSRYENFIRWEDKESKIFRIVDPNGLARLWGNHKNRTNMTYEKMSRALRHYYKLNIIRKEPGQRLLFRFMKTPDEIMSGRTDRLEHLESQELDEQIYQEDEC
Outline: as §1

## CAAACA
ELK4
  binding signal: 1.13 fold enrichment (6-mer frequency, TF over GST control)
ELF3
  binding signal: 1.21 fold enrichment (6-mer frequency, TF over GST control)
ETV1
  binding signal: 1.09 fold enrichment (6-mer frequency, TF over GST control)
ERF
  binding signal: 1.08 fold enrichment (6-mer frequency, TF over GST control)
ETV3L
  binding signal: 1.12 fold enrichment (6-mer frequency, TF over GST control)
ETS2
  binding signal: 1.16 fold enrichment (6-mer frequency, TF over GST control)
SPDEF
  binding signal: 1.12 fold enrichment (6-mer frequency, TF over GST control)
ETV7
  binding signal: 1.07 fold enrichment (6-mer frequency, TF over GST control)
ETV3
  binding signal: 1.13 fold enrichment (6-mer frequency, TF over GST control)
ETV6
  binding signal: 1.1 fold enrichment (6-mer frequency, TF over GST control)
